# Experimental data as given in PubChem BioAssay AID504843 (Broad Institute, 2011).
# The campaign covered roughly 1,200 compounds. About 360 (30%) were called active. How the calls were made is not given here. Not all results are given here. Entries that show only a call come without a potency. Potency and affinity values are given separately.
# Experiment: antibacterial activity by ATP level – BacTiter-Glo luminescence, cherry-picked samples, counter-screen, dose response (AID 504843);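 further: growth measured after 8 h incubation at 30 °C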
# Conditions: bacterial growth; series mostly up to 15 µM
row,Structure (SMILES),outcome
1,CC(C)c1ccc(OCC(=O)NC2=NCCS2)cc1,inactive
2,COc1ccc(-c2noc(CSc3nnc(-c4ccncc4)n3-c3ccc(F)cc3)n2)cc1OC,inactive
3,CCCCN1CC(COCc2ccccc2)Oc2cccc(N3CCCC3)c2S1(=O)=O (centres undefined),inactive
4,S=C(NCCCn1ccnc1)Nc1cccc(Cl)c1,inactive
5,O=C(CCCCCNC(=O)c1ccccc1)C[N+](=O)[O-],inactive
6,CN1CC(c2ccccc2Cl)C2(COc3ccccc3C2=O)C12C(=O)Nc1ccccc12 (centres undefined),inactive
7,CCC1=C(c2ccc(C)cc2)S(=O)(=O)N=C1N1CCC(C(=O)NCCCN2CCCCC2C)CC1 (centres undefined),inactive
8,COc1ccc2[nH]c3c(=O)n(CCN4CCOCC4)cnc3c2c1,inactive
9,O=C1/C(=C/c2cccnc2)Oc2cc(OS(=O)(=O)c3ccccc3)ccc21,inactive
10,COc1ccc(NS(=O)(=O)c2ccc(NC(=O)Cc3cccs3)cc2)cc1,inactive
11,CN(C)C(=S)Nc1ccc2ccccc2c1,inactive
12,CCN(CC)C(=O)Cn1cc(C(=O)C(=O)NCCCn2ccnc2)c2ccccc21,inactive
13,O=C(NCC1CCCO1)C(c1cccs1)N(C(=O)c1ccc(CN2CCOCC2)o1)c1ccc(Cl)cc1 (centres undefined),inactive
14,O=C1CCCC2=C1C(c1cccs1)CC(=O)N2c1ccc(F)cc1 (centres undefined),inactive
15,O=C1CCCC2=C1CC(C(=O)OCc1ccccc1)C(=O)N2Cc1ccccc1 (centres undefined),inactive
16,Cc1ccc[n+](CC(=O)c2cc3ccccc3oc2=O)c1,inactive
17,O=C1Nc2ccc(S(=O)(=O)NCCCO)c3cccc1c23,inactive
18,Cc1ccc(S(=O)(=O)Nc2c(C)n(C)n(-c3ccccc3)c2=O)cc1C(=O)NCc1ccco1,inactive
19,Cc1ccc(C(=O)CN2/C(=C(\O)c3ccccc3)C(=O)c3ccccc3S2(=O)=O)c(C)c1,inactive
20,CCn1c(C)nc2cc(C(=O)N/N=C/c3ccc(OC)c(O)c3)ccc21,inactive
21,O=C(Cc1ccccc1)Nc1ccc2oc(=O)ccc2c1,inactive
22,COc1cccc(-c2nn(-c3ccccc3)cc2CN(C)C(C)c2ccncn2)c1 (centres undefined),inactive
23,O=S(=O)(N1CCCCC1)N1CCN(c2ccccc2F)CC1,inactive
24,CCOC(=O)c1cnn(-c2cc(C)c3ccccc3n2)c1N,inactive
25,O=C(CSc1cccc2cccnc12)N/N=C/c1ccncc1,inactive
26,CCn1nc(-c2ccccc2)c2nc3ccccc3nc21,inactive

row,Structure (SMILES),outcome
1,Cc1cc(C(F)F)n2nc(C(=O)Nc3c(F)cc(F)cc3Br)nc2n1,inactive
2,Cn1c(N)c(C(=O)COC(=O)c2nc(Cl)ccc2Cl)c(=O)n(C)c1=O,inactive
3,CC(C)N(c1ccccc1)c1ccc(NC(=O)COC(=O)CCN2C(=O)c3cccc([N+](=O)[O-])c3C2=O)cc1,inactive
4,CN1CCCC(OC(=O)CCCCC(=O)OC2CCCN(C)C2)C1 (centres undefined),inactive
5,O=C(NCc1cccs1)Nc1cccc(Cl)c1,inactive
6,O=C(CN1CCC(c2nc3ccccc3s2)CC1)NCc1cccs1,inactive
7,COc1cc(/C=C2\C(=N)N3N=C(S(C)(=O)=O)SC3=NC2=O)ccc1OS(=O)(=O)c1ccc(C)cc1,inactive
8,COc1ccccc1NC(=O)C1=C(C)Nc2ncnn2C1c1ccc(C)o1 (centres undefined),inactive
9,Cc1cc(C(=O)CSc2nnc(-c3ccc4c(c3)OCO4)o2)c(C)n1-c1ccc(F)cc1,inactive
10,Cc1cccc2c1cnn2C(=O)CCC(=O)N1CC(C)CC(C)C1 (centres undefined),inactive
11,CCC(C)N1CCC2(CC1)N=c1c(c3c4c5c(C)c(O)c3c(O)c1=NC(=O)C(C)=CC=C[C@H](C)[C@H](O)[C@@H](C)[C@@H](O)[C@@H](C)[C@H](OC(C)=O)[C@H](C)[C@@H](OC)C=CO[C@@](C)(O5)C4=O)N2 (some centres undefined),inactive
12,O=C(Nc1cccc(NC(=O)c2cccnc2)c1)c1ccccc1,inactive
13,O=C(Nc1ccncc1)c1ccc(Cl)c(Cl)c1,inactive
14,NC(=O)C1CCN(C(=O)c2ccco2)CC1,inactive
15,Cc1ccc2c(C)nc(/N=C(\N)NC(=O)N3c4ccccc4Sc4ccccc43)nc2c1,inactive
16,CNC(=O)C(=O)NCCN1CCN(S(=O)(=O)c2ccc3ccccc3c2)CC1,inactive
17,O=C(CCSc1ccccc1)N1CCN(C(=O)c2ccco2)CC1,inactive
18,O=C(CCc1nnc2ccc(NCc3ccco3)nn12)N1CCN(c2ccccc2)CC1,inactive
19,CC(=O)c1ccc(-c2cccc(-c3nc4ccccn4c3NC3CCCCC3)c2)cc1,inactive
20,CCOC(=O)c1sc(NC(=O)CCN2C(=O)c3cccc([N+](=O)[O-])c3C2=O)c(C(=O)OCC)c1C,inactive
21,C#CCn1c(O)c(N=NC(=O)C(O)c2ccccc2)c2ccccc21 (centres undefined),inactive
22,COc1ccc(C(=O)Nc2c3c(nn2-c2ccc(Cl)cc2)CS(=O)(=O)C3)cc1,inactive
23,c1ccc(Nc2nc(Nc3ccccc3)nc(N3CCNCC3)n2)cc1,inactive
24,Cc1ccc(Nc2nnns2)cc1C,inactive
25,Cc1cc(=O)oc2cc(O)cc(O)c12,inactive
26,O=C(Nc1nnc(S(=O)(=O)N2CCCCCC2)s1)c1ccccc1Br,inactive

row,Structure (SMILES),outcome
1,CSc1ccccc1OCc1cc(C(=O)N(C)Cc2c(C)n[nH]c2C)no1,inactive
2,CCc1ccc2c(CSc3nnnn3C)cc(=O)oc2c1,inactive
3,Cc1ncc(CN2CCN(CCC(C)C)C(CCO)C2)s1 (centres undefined),inactive
4,CC(=O)C1C(c2ccc(Cl)cc2)NC(=O)NC1(O)C(F)(F)F (centres undefined),inactive
5,Cc1cc(=O)[nH]c(Sc2c(-c3ccccc3)c3ccccc3[nH]c2=O)n1,inactive
6,Cc1cc(C)n(CCC(=O)N/N=C/c2c(O)ccc3ccccc23)n1,inactive
7,COC(=O)[C@H]1[C@H]2C[C@H]3c4[nH]c5ccccc5c4CCN3C[C@@H]2CC[C@@H]1O,inactive
8,CCC(=O)NC(c1ccccc1Cl)c1c(O)ccc2ccccc12 (centres undefined),inactive
9,Cc1ccsc1C1C(C#N)=C(N)OC2=C1C(=O)CC(C)C2 (centres undefined),inactive
10,COc1cccc(C2CC(c3c(-c4ccccc4)c4cc(Cl)ccc4[nH]c3=O)=NN2S(C)(=O)=O)c1OC (centres undefined),inactive
11,CCn1c(SCC(=O)Nc2ccc(F)cc2)nnc1-c1cnccn1,inactive
12,CNC1=CC(=O)CC(c2ccccc2)C1 (centres undefined),inactive
13,COc1ccc(OCc2nnc3n2N=C(c2ccccc2)C(CC(=O)O)S3)cc1 (centres undefined),inactive
14,Cn1cccc1CNCC(O)c1ccccc1 (centres undefined),inactive
15,CN(C)S(=O)(=O)c1cccc(NC(=O)C2CCN(S(=O)(=O)c3cccs3)CC2)c1,inactive
16,Cn1c(SCC(=O)NCc2cccs2)nnc1-c1ccc(S(=O)(=O)N2CCCC2)cc1,inactive
17,CCCCn1c(N)c(N(CC)C(=O)c2ccc(Cl)c(Cl)c2)c(=O)[nH]c1=O,inactive
18,CCCCCN(C(=O)CCC(=O)OCC(=O)N(C)Cc1ccc(C)cc1)c1c(N)n(CCCC)c(=O)[nH]c1=O,inactive
19,CC1(C)CC(NC(=O)c2ccc(-c3ccc([N+](=O)[O-])cc3)o2)CC(C)(C)N1,inactive
20,CC(O)(CC(=O)CC(=O)c1ccccc1)c1ccccc1 (centres undefined),inactive
21,COc1ccc(C2CC(=O)c3cnc(NC(=O)c4ccccc4)nc3C2)c(OC)c1 (centres undefined),inactive
22,S=c1[nH]nc(-c2cccnc2)n1C1CCCCC1,inactive
23,COCc1cc(=O)[nH]c2cc(NC(=O)C(F)(F)F)c(C)cc12,inactive
24,CCOc1ccccc1C1C(C(N)=O)=C(C)Nc2nc(-c3ccccc3Cl)nn21 (centres undefined),inactive
25,COc1ccc(C2C(C#N)=C(N)Oc3c2sc2nc(C)cc(C)c32)cc1 (centres undefined),inactive
26,Cc1ccc2cccc(OCC(=O)N3CCc4ccccc43)c2n1,inactive

row,Structure (SMILES),outcome
1,Cc1cc(-n2c(C)cc(C(=O)COc3cccnc3[N+](=O)[O-])c2C)no1,inactive
2,CC(C)C[C@H]1C(=O)N2CCC[C@H]2[C@]2(O)O[C@](NC(=O)[C@@H]3C=C4c5cccc6[nH]c(Br)c(c56)CC4N(C)C3)(C(C)C)C(=O)N12 (some centres undefined),inactive
3,CCC(C)OC1OC(CO)C(O)C(O)C1NC(C)=O (centres undefined),inactive
4,CC(C)OC(=O)c1c(NC(=O)c2ccco2)sc2c1CCCC2,inactive
5,Cc1ccc(C(=O)N/C(=C\c2ccc(C(C)C)cc2)C(=O)NCCCN2CCOCC2)cc1,inactive
6,COc1ccc(S(=O)(=O)N2CCCOC2CNC(=O)C(=O)NCCCN2CCOCC2)cc1 (centres undefined),inactive
7,CCOC(=O)c1c(NC(=O)CCC(=O)O)sc2c1CC(C)(C)OC2,inactive
8,Cc1cc(NC(=O)C2CC2)ccc1NC(=O)c1cccs1,inactive
9,O=C1OCc2ccc(NC(=O)C3CC3)cc21,inactive
10,COc1ccc(-c2nc(C#N)c(NCC3CCCO3)o2)cc1OC (centres undefined),inactive
11,CCOC(=O)CSc1cc(CS(C)(=O)=O)nc(-c2ccccn2)n1,inactive
12,CC1CCN(CC[C@H]2CCCN2S(=O)(=O)c2cccc(O)c2)CC1,inactive
13,Cc1ccc(C(=O)c2cnc3ccccc3c2-c2ccccc2)cc1,inactive
14,CN(C)CCCNC(=O)C(=O)NCC1CCCO1 (centres undefined),inactive
15,CN(C(=O)c1cc2sccc2n1C)C1CCCCC1,inactive
16,Cc1nn(Cc2ccccc2)c(C)c1NC(=O)c1noc2c1CCc1ccccc1-2,inactive
17,Cc1ccc(Cn2nc(C)c(NC(=O)c3cc(C)no3)c2C)cc1,inactive
18,O=C(CCCc1ccccc1)Nc1ccc2c(c1)OCCO2,inactive
19,O=C(NCCc1ccccc1)c1n[nH]c2ccccc12,inactive
20,Cc1ccc(-n2c3nc(=O)[nH]c(=O)c-3cc3c(C)nn(-c4ccccc4)c32)c(C)c1,inactive
21,N#Cc1cn(CC(=O)N2CCCc3ccccc32)c2ccccc12,inactive
22,CC1CCc2nc(N)c(C#N)c(-c3ccncc3)c2C1 (centres undefined),inactive
23,COc1ccc(-c2ccc(-c3noc(-c4ccccc4OC)n3)c(OC)n2)cc1,inactive
24,CC(C)c1cc(C(=O)NCc2ccco2)no1,inactive
25,CCN(CC)S(=O)(=O)c1ccc(S(=O)(=O)Nc2ccc3c(c2)oc2ccccc23)cc1,inactive
26,C/C(=C\C(=O)OCCCCCCCCC(=O)O)C[C@@H]1OC[C@H](C[C@@H]2O[C@H]2[C@@H](C)[C@H](C)O)[C@@H](O)[C@H]1O,inactive
